Results published in PubChem BioAssay (EPA / NIEHS).
Records with an inconclusive call do not appear. The source made the active and inactive calls. The calls were made as follows: active = hit-call score of the fitted dose curve at least 0.9, where 1 is the maximum; inconclusive = response in the unintended direction; inactive = score below 0.9.

target: human Colony Stimulating Factor 1 Receptor (CSF1R), CSF1R (gene 1436) (UniProt P07333); test: NVS_ENZ_hCSF1R: NovaScreen (NVS) Enzymatic Assay for human Colony Stimulating Factor 1 Receptor (CSF1R) (AID 2283150)
Sequence (P07333 whole entry, looked up): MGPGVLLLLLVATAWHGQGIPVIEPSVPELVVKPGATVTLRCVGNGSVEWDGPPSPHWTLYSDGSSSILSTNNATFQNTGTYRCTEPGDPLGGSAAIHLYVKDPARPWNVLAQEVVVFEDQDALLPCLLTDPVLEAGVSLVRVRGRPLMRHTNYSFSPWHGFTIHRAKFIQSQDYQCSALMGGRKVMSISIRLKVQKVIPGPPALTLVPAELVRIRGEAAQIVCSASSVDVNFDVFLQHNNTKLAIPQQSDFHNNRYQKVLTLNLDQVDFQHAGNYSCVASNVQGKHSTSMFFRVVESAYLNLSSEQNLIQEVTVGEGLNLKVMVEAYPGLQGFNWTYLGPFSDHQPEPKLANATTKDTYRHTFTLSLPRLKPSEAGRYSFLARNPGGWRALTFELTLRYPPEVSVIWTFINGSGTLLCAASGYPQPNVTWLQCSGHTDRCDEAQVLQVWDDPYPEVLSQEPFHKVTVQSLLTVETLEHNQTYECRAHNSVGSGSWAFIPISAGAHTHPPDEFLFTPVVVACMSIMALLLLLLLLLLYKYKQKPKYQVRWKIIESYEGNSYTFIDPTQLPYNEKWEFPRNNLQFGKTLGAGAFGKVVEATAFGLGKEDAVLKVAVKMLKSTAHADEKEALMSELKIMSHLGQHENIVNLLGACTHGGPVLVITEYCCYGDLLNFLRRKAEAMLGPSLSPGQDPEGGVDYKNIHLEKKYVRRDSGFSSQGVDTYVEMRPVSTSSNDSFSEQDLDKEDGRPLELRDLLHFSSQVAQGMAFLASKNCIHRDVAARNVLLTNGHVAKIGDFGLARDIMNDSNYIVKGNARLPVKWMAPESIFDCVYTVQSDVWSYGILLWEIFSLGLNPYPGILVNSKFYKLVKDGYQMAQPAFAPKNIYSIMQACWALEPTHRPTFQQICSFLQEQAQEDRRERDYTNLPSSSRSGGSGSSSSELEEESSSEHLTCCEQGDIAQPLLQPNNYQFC
Procedure, shortened: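 Cell-free recombinant human CSF1R kinase with fluorescent substrate, product separated by electrophoretic mobility shift; read 1 h after dosing. Primary screen at 25 uM in duplicate, actives then in concentration-response up to 50 uM, relative to DMSO.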

**Q.** For `ClC1(Cl)C2(Cl)C3(Cl)C4(Cl)C(Cl)(Cl)C5(Cl)C3(Cl)C1(Cl)C5(Cl)C24Cl` (centres undefined), which outcome is on record?
**A.** inactive

**Q.** `Cn1sc(Cl)cc1=O` was tested. Which outcome did it give?
**A.** inactive

**Q.** `CCCCCCCCc1ccc(O)cc1` was tested. Which outcome did it give?
**A.** inactive

target: human Dual Specificity Protein Phosphatase 3 (DUSP3), DUSP3 (gene 1845) (UniProt P51452); test: NVS_ENZ_hDUSP3: NovaScreen (NVS) Enzymatic Assay for human Dual Specificity Protein Phosphatase 3 (DUSP3) (AID 2283152);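 also: phosphatase activity of recombinant human DUSP3 on a fluorogenic substrate without cells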
Sequence (P51452 whole entry, looked up): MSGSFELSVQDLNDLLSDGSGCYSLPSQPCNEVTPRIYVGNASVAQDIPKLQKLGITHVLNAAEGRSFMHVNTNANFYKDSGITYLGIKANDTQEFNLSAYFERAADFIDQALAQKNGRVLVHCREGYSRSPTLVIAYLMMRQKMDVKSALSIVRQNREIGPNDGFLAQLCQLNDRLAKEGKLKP
Procedure, shortened: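 Cell-free assay with recombinant human DUSP3 and fluorogenic substrate, read by fluorescence intensity. Primary screen ran duplicate at 25 uM; actives followed up in concentration series; loss of signal versus DMSO scored.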

**Q.** With `COP(=S)(OC)Oc1c(Cl)cc(C)cc1Cl` as the compound, how does the AC50 read?
**A.** 20.9 µM (active)

**Q.** How did the AC50 turn out when `Nc1cccc2ccccc12` was run?
**A.** 17 µM (active)

**Q.** `C=C(C)C(=O)[O][Sn]([CH2]CCC)([CH2]CCC)[CH2]CCC` was tested. Which AC50 did it give?
**A.** 10.9 µM (active)

**Q.** `Nc1ncc([N+](=O)[O-])s1` was tested. Which AC50 did it give?
**A.** 2.36 µM (active)

**Q.** For `ClC1(Cl)C2(Cl)C3(Cl)C4(Cl)C(Cl)(Cl)C5(Cl)C3(Cl)C1(Cl)C5(Cl)C24Cl` (centres undefined), which outcome is on record?
**A.** inactive

**Q.** How did the AC50 turn out when `CCOP(=S)(OCC)Oc1nc(Cl)c(Cl)cc1Cl` was run?
**A.** 6.51 µM (active)

**Q.** With `COc1cc(-c2ccc(N)c(OC)c2)ccc1N` as the compound, how does the AC50 read?
**A.** 7.49 µM (active)

**Q.** For `O=C(O)C(F)(F)C(F)(F)C(F)(F)C(F)(F)C(F)(F)C(F)(F)C(F)(F)C(F)(F)C(F)(F)C(F)(F)F`, which AC50 is on record?
**A.** 2.72 µM (active)

**Q.** `COP(=S)(OC)Oc1cc(Cl)c(Cl)cc1Cl` was tested. Which AC50 did it give?
**A.** 11.8 µM (active)

**Q.** Which AC50 does the source give for `COP(=S)(OC)Oc1ccc(S(=O)(=O)N(C)C)cc1` here?
**A.** 7.43 µM (active)

**Q.** `CCOP(=S)(OCC)SCSP(=S)(OCC)OCC` was tested. Which AC50 did it give?
**A.** 6.76 µM (active)
